The values that follow come from PubChem BioAssay.

Inconclusive results are not listed. Calls of active or inactive are those of the source.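 Rule for the calls, unless noted: active = viability at or under a set limit in both replicates, limit being median viability minus 3 SD (cut at about 48% in these data, passing the limit was not always enough); inconclusive = at or under the limit in just one replicate; inactive = at or above the limit in both replicates.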

Assay [1] is described as follows: reducers of endogenous Her2 protein level, primary screen, SKBR3 breast tumor cells, AlphaScreen, ATP viability (AID 461;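 active = Her2 level under about 52% in both replicate screens, with viability over 70% of control, limit read from the data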;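 for Her2 level: lower value means less Her2 protein in the cells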;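 for viability: percent of carrier control wells set as 100% viability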). The following applies: 18-24 h, measured here: SKBR3 viability, ATP luminescence, at 10 µM.
Assay [2] has as its target Receptor tyrosine-protein kinase erbB-2 (Homo sapiens) (UniProt P04626). The assay is described as above. The following applies: 18-24 h, at 10 µM, stronger effect = lower value.
The nature of assay [3]: SK-BR-3 cell growth inhibitors, pilot screen, 24 h, human (AID 572;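 active = viability at or below 10% of carrier control in both of two separate runs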;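 note: compound exposure lasted between 18 and 24 h rather than exactly 24 h; 100% = carrier-treated control wells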). The note with it: SK-BR-3 viability, CellTiter-Glo luminescence, at 10 µM, stronger effect = lower value. (In general: In ATP-based viability assays light output follows the ATP content of the culture.)
The nature of assay [4]: HUVEC growth inhibition – cell-based, human, primary screen (AID 575;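 active = viability at or below 30% in both replicate assays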;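 note: 100% = median of untreated cell wells with 0.1% DMSO on each plate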). The note with it: HUVEC proliferation, CellTiter-Glo luminescence, 72 h; at 10 µM; stronger effect = lower value.
Assay [5] is described as follows: growth inhibitors of H69AR lung tumor, primary screen, human, duplicate replicates (AID 580).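 Note: 100% = mean luminescence of untreated wells and 0% = no signal.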 The note with it: H69AR lung tumor cells viability, ATP luminescence, 72 h; at 10 µM; stronger effect = lower value.
A short description of assay [6]: reversal of MRP1-mediated doxorubicin resistance, pilot screen, H69AR cells, doxorubicin co-treatment (AID 601;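 active = viability loss from added drug above about 55%, and viability with drug at most 40%, in both replicates, limit read from the data, passing the limit was not always enough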). The note with it: CellTiter-Glo, 72 h, at 10 µM; for differential viability (reversal): stronger effect = higher value.
Assay [7] in a line: 384-well plate pilot, post-Golgi transport modulator project, inhibition of yeast transport mutant growth (AID 636; in the data active = inhibition above about 31%). The note with it: absorbance 615 nm, about 18 h, stronger effect = higher value.
A short description of assay [8]: growth suppression of yeast trafficking mutant, preliminary HTS, modulators of trafficking downstream of Golgi apparatus project, 1536-format plate, OD 615 nm (AID 637; in the data active = inhibition above about 30%). The note with it: yeast transport mutant growth, absorbance 615 nm, 18 h; stronger effect = higher value.
Assay [9] in a line: OD615 S. cerevisiae growth inhibition, permissive medium, pilot counter-assay, permissive growth control for S. cerevisiae lifespan shortening project (AID 705;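 active = growth inhibition above 25% in both replicates, a cutoff set 3 SD above the mean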). The note with it: OD615, 24 h, at 10 µM, stronger effect = higher value.
The nature of assay [10]: Restrictive medium S. cerevisiae growth inhibition, OD615, pilot screen of yeast lifespan reduction project, restrictive growth control (AID 706;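 active = growth inhibition above a set limit, 3 SD over mean compound inhibition, in both replicates, cut at about 43% in these data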;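 note: modified DeaD lifespan yeast strain shifted to restrictive glucose medium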). The following applies: OD615, 48 h, at 10 µM, stronger effect = higher value.
Assay [11] can be described thus: viability gain of MRP-1-high H69AR cells under doxorubicin, pilot screen, MRP-1 activator project, CellTiter-Glo, duplicate (AID 807;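 active = viability increase at or above a cutoff of the median across tested compounds plus 3 SD, cut at about 8.5% in these data, passing the limit was not always enough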;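 note: compound pretreatment 18-22 h then 72 h combined with doxorubicin; 0% = doxorubicin alone and 100% = vehicle without doxorubicin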). The following applies: H69AR viability with doxorubicin, CellTiter-Glo luminescence; at 10 µM; stronger effect = higher value.
Assay [12] can be described thus: growth suppression of beta-catenin knockout HCT116, pilot screen, human colon tumor cells (AID 823;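 active = cell viability at or below a set limit in both duplicate runs, the limit being the all-compound median minus 4 SD, cut at about 23% in these data, passing the limit was not always enough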;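 note: 0% = wells killed by 20 µM Hyamine and 100% = untreated DMSO cell wells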). The note with it: CellTiter-Glo, 60 h, at 10 µM, stronger effect = lower value.
Assay [13] can be described thus: growth suppression of PTEN-deleted HCT116, pilot screen, cell-based, HCT116 clonal line, CellTiter-Glo (AID 824;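 active = viability at or below 27.92% in each of two runs, the all-compound median minus 4 SD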;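 note: 0% = 20 µM Hyamine control and 100% = vehicle cell control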). The note with it: 60 h, at 10 µM, stronger effect = lower value.
Assay [14] is described as follows: inhibitors of the yeast RAM network, pilot screen, dse1pr::URA3 reporter, 5-FOA selection (AID 869;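 active = inhibition over a set limit, the all-compound mean plus 3 SD, in both replicate runs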;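 note: 0% = DMSO wells with no growth and 100% = 10 µM 1-NA-PP1 with full growth; RAM network block rescues cells from 5-FOA so hits raise OD615 growth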). The following applies: S. cerevisiae dse1pr::URA3 5-FOA growth, OD615, 2 d; at 10 µM; stronger effect = higher value; strain carries analog-sensitive mutant Cbk1 kinase.
The nature of assay [15]: RAM signaling pathway blockade in yeast – S. cerevisiae, Pdr1DBD-CYC8 efflux-inhibited sensitized strain, primary screen (AID 1298;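 active = RAM network inhibition above 8.4% in each of two replicates, 3 SD over the compound average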;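 note: 0% = DMSO untreated cells without growth and 100% = 10 µM 1-NA-PP1 full growth; higher means more yeast growth rescued from 5-FOA killing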). The following applies: S. cerevisiae cbk1-as DSE1-URA3 strain, 5-FOA growth OD615, 2 d; at 50 µM; stronger effect = higher value.
[16] abbreviates: H69AR cells + 2 uM doxorubicin, measured here: viability with 2 uM doxorubicin, stronger effect = lower value.
[17] abbreviates: H69AR cells, compound alone cytotoxicity.

Sequence of Receptor tyrosine-protein kinase erbB-2 (Homo sapiens) (P04626 whole entry, looked up): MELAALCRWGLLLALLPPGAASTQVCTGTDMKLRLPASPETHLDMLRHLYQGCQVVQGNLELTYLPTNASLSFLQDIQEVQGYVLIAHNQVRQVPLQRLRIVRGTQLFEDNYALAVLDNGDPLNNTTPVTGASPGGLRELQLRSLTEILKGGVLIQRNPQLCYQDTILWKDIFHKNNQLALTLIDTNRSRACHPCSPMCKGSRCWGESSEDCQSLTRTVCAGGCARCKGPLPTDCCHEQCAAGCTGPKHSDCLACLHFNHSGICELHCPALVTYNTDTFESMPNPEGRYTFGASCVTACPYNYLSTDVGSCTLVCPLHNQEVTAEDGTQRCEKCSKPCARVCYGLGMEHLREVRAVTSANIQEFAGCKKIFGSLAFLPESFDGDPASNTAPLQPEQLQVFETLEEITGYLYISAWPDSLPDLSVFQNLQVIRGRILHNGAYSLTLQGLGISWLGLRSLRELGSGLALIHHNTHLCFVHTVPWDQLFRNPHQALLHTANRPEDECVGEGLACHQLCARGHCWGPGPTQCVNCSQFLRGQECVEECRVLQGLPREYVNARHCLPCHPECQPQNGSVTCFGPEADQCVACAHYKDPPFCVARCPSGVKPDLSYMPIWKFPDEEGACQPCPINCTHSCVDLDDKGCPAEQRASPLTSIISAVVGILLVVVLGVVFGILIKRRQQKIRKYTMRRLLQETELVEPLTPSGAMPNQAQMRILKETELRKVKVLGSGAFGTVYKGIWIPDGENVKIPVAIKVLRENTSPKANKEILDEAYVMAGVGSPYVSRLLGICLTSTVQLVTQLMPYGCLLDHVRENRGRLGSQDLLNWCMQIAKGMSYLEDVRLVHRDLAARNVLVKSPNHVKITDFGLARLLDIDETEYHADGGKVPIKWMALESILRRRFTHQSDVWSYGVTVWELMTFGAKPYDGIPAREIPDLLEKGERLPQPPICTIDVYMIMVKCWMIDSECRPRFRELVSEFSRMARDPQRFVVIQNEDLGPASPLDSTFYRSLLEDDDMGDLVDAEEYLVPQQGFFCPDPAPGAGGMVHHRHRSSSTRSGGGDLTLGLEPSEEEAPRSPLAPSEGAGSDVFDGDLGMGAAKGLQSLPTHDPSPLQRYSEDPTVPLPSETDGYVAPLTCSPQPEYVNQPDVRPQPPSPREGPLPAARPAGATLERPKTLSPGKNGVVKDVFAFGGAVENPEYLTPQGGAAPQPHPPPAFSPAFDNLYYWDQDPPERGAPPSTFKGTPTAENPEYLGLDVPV

The viability is a read-out of living cells in per cent, often relative to untreated cells. What is called inhibition is the drop in the measured response relative to a control, in per cent. For the compound `COc1cccc(-c2nc3n(n2)C(c2cccs2)C(C(=O)Nc2cccnc2)=C(C)N3)c1` (centres undefined), the viability in assay [1] was 78%; in [3], 78% (inactive); in assay [4], 83.2% (inactive); in [5], 101% (inactive); in assay [6] (setting [16]), 107%; in assay [6] (setting [17]) it was 101%. Moreover, the viability is 87.2% (inactive) in assay [12] and 93% (inactive) in [13]. Also, the Her2 level in [2] is 79% (inactive). For the same compound, in assay [6] (H69AR cells + 2 uM doxorubicin), the differential viability (reversal) was -5.46% (inactive). The inhibition in [7] was -2.93% (inactive); in assay [8], -0.67% (inactive); in assay [14], -0.145% (inactive). In addition, the growth inhibition in assay [9] was -13.1% (inactive); in [10] it was -6.04% (inactive). The viability increase in [11] is -2.26% (inactive). Also, the RAM network inhibition in assay [15] was 5.84% (inactive).
For the compound `O=C1c2ccccc2C(Nc2ccc(-c3nc4ccccc4[nH]3)cc2)N1Cc1ccco1` (centres undefined), the viability was 90.5% in assay [1]; 90.5% (inactive) in [3]; 65.9% (inactive) in assay [4]; 83.1% (inactive) in assay [5]; 68.1% in assay [6] (setting [16]); 83.1% in assay [6] (setting [17]). Besides, the viability was 59.2% (inactive) in assay [12] and 62.1% (inactive) in assay [13]. The Her2 level in assay [2] was 102% (inactive). Moreover, in assay [6] (H69AR cells + 2 uM doxorubicin), the differential viability (reversal) was 15% (inactive). Moreover, the inhibition in [7] is 0.4% (inactive); in [8] it was 0.5% (inactive); in assay [14], 2.23% (inactive). The growth inhibition in [9] is -0.49% (inactive); in assay [10] it was 4.04% (inactive). Moreover, the viability increase in [11] was -5.99% (inactive). Also, the RAM network inhibition in [15] was 2.26% (inactive).
Take `Cc1noc(C)c1S(=O)(=O)N1CCN(Cc2ccc3c(c2)OCO3)CC1`: the viability in [1] is 82.5%; in assay [3] it was 82.5% (inactive); in [4], 96.7% (inactive); in assay [5], 95.4% (inactive); in assay [6] (setting [16]), 85.7%; in assay [6] (setting [17]), 95.4%. Further, the viability in [12] was 95.3% (inactive); in assay [13], 98% (inactive). For the same compound, the Her2 level in assay [2] was 105% (inactive). The differential viability (reversal) in assay [6] (H69AR cells + 2 uM doxorubicin) is 9.66% (inactive). Moreover, the inhibition in assay [7] was -0.93% (inactive); in assay [8] it was 0% (inactive); in [14], 0.725% (inactive). In addition, the growth inhibition in assay [9] is -5.76% (inactive); in assay [10], 7.12% (inactive). Also, in assay [11], the viability increase was -0.42% (inactive). Moreover, the RAM network inhibition in assay [15] was 8.84% (inactive).
Take `Nc1nc(N2CCCCC2)nc(N(c2ccccc2)c2ccccc2)n1`: the viability in [1] was 107%; in assay [3], 107% (inactive); in assay [4], 69.3% (inactive); in [5] it was 70.6% (inactive); in [6] (setting [16]), 75%; in [6] (setting [17]), 70.6%. For the same compound, the viability is 89.5% (inactive) in assay [12] and 87.1% (inactive) in [13]. The Her2 level in [2] is 104% (inactive). The differential viability (reversal) in [6] (H69AR cells + 2 uM doxorubicin) is -4.36% (inactive). Further, the inhibition is -5.2% (inactive) in assay [7], -2.33% (inactive) in assay [8] and 0.36% (inactive) in assay [14]. Moreover, the growth inhibition in assay [9] is -12.8% (inactive); in assay [10], 8% (inactive). For the same compound, the viability increase in assay [11] is -1.3% (inactive). In assay [15], the RAM network inhibition is 1.36% (inactive).
Take `CC1(C)C(c2ccccc2)=NC(c2ccccc2)N1O` (centres undefined): the viability was 86.5% in assay [1]; 86.5% (inactive) in assay [3]; 98% (inactive) in assay [4]; 91.4% (inactive) in [5]; 83% in [6] (setting [16]); 91.4% in assay [6] (setting [17]). Also, the viability in [12] was 95.6% (inactive); in [13] it was 96.5% (inactive). Also, the Her2 level in [2] was 82% (inactive). The differential viability (reversal) in assay [6] (H69AR cells + 2 uM doxorubicin) was 8.36% (inactive). Moreover, the inhibition in assay [7] is -0.78% (inactive); in assay [8], -9% (inactive); in assay [14], 0.165% (inactive). Besides, the growth inhibition was -0.065% (inactive) in [9] and -4.8% (inactive) in assay [10]. The viability increase in [11] is -1.73% (inactive). Also, in [15], the RAM network inhibition is 3.18% (inactive).
With `CCN1CCN(C(CNC(=O)c2ccc3c(c2)OCO3)c2cccnc2)CC1` (centres undefined), the viability was 89.5% in [1]; 89.5% (inactive) in assay [3]; 86.4% (inactive) in [4]; 99.6% (inactive) in [5]; 90% in assay [6] (setting [16]); 99.6% in assay [6] (setting [17]). Besides, the viability is 104% (inactive) in assay [12] and 96.2% (inactive) in assay [13]. Also, the Her2 level in assay [2] was 93% (inactive). For the same compound, in assay [6] (H69AR cells + 2 uM doxorubicin), the differential viability (reversal) is 9.62% (inactive). Besides, the inhibition is -2% (inactive) in assay [7], -6.23% (inactive) in assay [8] and 1.35% (inactive) in assay [14]. For the same compound, the growth inhibition is -12.5% (inactive) in assay [9] and -4.73% (inactive) in assay [10]. The viability increase in [11] was 0.44% (inactive). For the same compound, the RAM network inhibition in assay [15] was 5.59% (inactive).
For `CC(C)c1nnc(NC(=O)c2ccc(N3C(=O)CCC3=O)cc2)s1`, the viability in assay [1] is 91.5%; in assay [3], 91.5% (inactive); in assay [4], 100% (inactive); in [5] it was 92.5% (inactive); in assay [6] (setting [16]), 94.3%; in assay [6] (setting [17]), 92.5%. Also, the viability in [12] was 101% (inactive); in [13], 95.3% (inactive). In addition, the Her2 level in assay [2] was 89.5% (inactive). Further, the differential viability (reversal) in assay [6] (H69AR cells + 2 uM doxorubicin) was -1.78% (inactive). Besides, the inhibition in [7] is -3.33% (inactive); in [8], -0.67% (inactive); in [14], 1.46% (inactive). Also, the growth inhibition in [9] is -2.77% (inactive); in [10] it was -18.5% (inactive). Also, in assay [11], the viability increase is -4.79% (inactive). Besides, in assay [15], the RAM network inhibition is 3.77% (inactive).
